Source: PubChem (several laboratories)
This is a sample that favours compounds with a hit; in the whole collection about 3.4% have one here.
MEKK2wt PB1 HTS = modulators of MEK5 binding to wildtype MEKK2, primary screen, biochemical, multiplex bead flow cytometry, Alexa488-MEK5. Alexa488-MEK5 binding to MEKK2 WT; actives lie on both sides. actives 1.1% (n = 290,000). AID 1531, 2009. binding response (% of control), % at 10 µM; in the data active means binding response below about 67% or above about 130%
NTR1 agonist = agonists of human NTR1, primary screen, imaging, U2OS cells, beta-arrestin-GFP, high content. Neurotensin receptor type 1 (Homo sapiens), P30989. NTR1-U2OS beta-arrestin-GFP spot imaging, agonist mode. activation, % at 20 µM. actives 0.17% (n = 330,000). AID 493036, 2011;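 active means activation at or above 40% of the spot to cytoplasm intensity ratio, with at least 20 cells analyzed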
MEKK2mut PB1 HTS = MEK5 binding signal on mutant MEKK2 PB1, primary screen, biochemical, multiplex bead flow cytometry, Alexa488-MEK5. Alexa488-MEK5 binding to MEKK2 mutant. percent response, % at 10 µM. actives 0.35% (n = 290,000). AID 1530, 2009; in the data active means percent response above about 24%, passing the limit was not always enough
ANO1 activ = TMEM16A chloride channel activators or potentiators, primary screen, cell-based, HTS | Anoctamin-1 (Mus musculus), Q8BHY3 | HEK293 TMEM16A/YFP-H148Q/I152L, iodide quench fluorescence; active compounds read low | B-score at 10 µM | actives 0.3% (n = 340,000);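 active means fluorescence-ratio B-score plate-corrected deviation score at least 3 library SD below zero, with starting fluorescence score within 5 deviations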;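 further: channel opened by trigger with iodide after compound preincubation; score built on the fluorescence ratio of max minus min over baseline; more negative score means more quench and so TMEM16A activation or potentiation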
MEKK3 PB1 HTS = modulators of MEKK3-MEK5 PB1 binding, primary screen, biochemical, wildtype MEKK3, multiplex bead flow cytometry, Alexa488-MEK5 | actives 1.4% (n = 290,000) | bead-based flow cytometry, Alexa488-MEK5 binding to MEKK3; actives lie on both sides; 0 = blocked by unlabeled MEK5, 100 = vehicle | AID 1529, 2009 | binding response (% of control), % at 10 µM;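 active means binding response more than 3 SD above or below the average of its plate-row segment, actives on both sides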;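 further: Alexa488 bead fluorescence after subtracting the streptavidin-only scavenger bead signal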
ANO1 block = TMEM16A chloride channel inhibitors, primary screen, cell-based, HTS; HEK293 TMEM16A/YFP iodide influx fluorescence, ionomycin; actives 1.2% (n = 310,000); normalized B-score (activity score, 25-100; higher = stronger inhibition) at 10 µM; AID 588511, 2011;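 active means ratio plate-corrected score three or more library SD toward inhibition, starting fluorescence score within five deviations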;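 further: score derived from kinetic fluorescence span divided by baseline fluorescence per well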
TMEM16A reconf = TMEM16A chloride channel inhibitors, confirmation, cell-based, re-confirmation; shares compounds with ANO1 block; HEK293 TMEM16A/YFP-H148Q, iodide quench fluorescence; ionomycin added to raise cell calcium; inhibition, % at 10 µM; actives 39% (n = 2,300); AID 652189, 2013;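 active means mean duplicate percent inhibition, scaled so buffer wells are 0 and the reference blocker 100, over three buffer SD above buffer mean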
TMEM16A Ca cntr = calcium mobilization in TMEM16A/YFP HEK293 cells, confirmation, counter-screen for TMEM16A inhibitor project; actives 2% (n = 2,300); AID 652231, 2013; shares compounds with ANO1 block; calcium response (% of ionomycin), % at 10 µM; Fluo4 calcium mobilization;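 active means duplicate-averaged calcium signal over 20% of the ionomycin maximum, relative to buffer baseline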;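 further: each well's signal is peak minus trough fluorescence divided by its pre-addition baseline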
YFP-HEK293 quench = iodide YFP quench changes in parental YFP-HEK293, counter-screen for TMEM16A inhibitor project, cell-based; shares compounds with ANO1 block; 2,300 tested, under 10 active; YFP ratio F(max-min)/F0 at 10 µM; ionomycin;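 active means yellow fluorescent protein signal ratio exceeding the buffer control mean by over 5 SD of those controls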;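 further: ratio is mean of duplicate wells from kinetic YFP trace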
ClC-1 rat inh = ClC-1 chloride channel inhibition, selectivity assay for TMEM16A inhibitor project, cell-based, voltage-dependent ClC-1. CHO ClC-1-YFP, iodide influx fluorescence quench; iodide control reads 0, buffer control 100. ratio percent, % at 10 µM. shares compounds with ANO1 block. AID 652236, 2013. 2,300 tested, under 10 active;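 active means duplicate-mean ratio percent above the mean of iodide-only control wells, which defines zero, plus 5 of their SD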;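 further: higher percent means stronger block of ClC-1 iodide influx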
Target sequence (P35524 whole entry, looked up): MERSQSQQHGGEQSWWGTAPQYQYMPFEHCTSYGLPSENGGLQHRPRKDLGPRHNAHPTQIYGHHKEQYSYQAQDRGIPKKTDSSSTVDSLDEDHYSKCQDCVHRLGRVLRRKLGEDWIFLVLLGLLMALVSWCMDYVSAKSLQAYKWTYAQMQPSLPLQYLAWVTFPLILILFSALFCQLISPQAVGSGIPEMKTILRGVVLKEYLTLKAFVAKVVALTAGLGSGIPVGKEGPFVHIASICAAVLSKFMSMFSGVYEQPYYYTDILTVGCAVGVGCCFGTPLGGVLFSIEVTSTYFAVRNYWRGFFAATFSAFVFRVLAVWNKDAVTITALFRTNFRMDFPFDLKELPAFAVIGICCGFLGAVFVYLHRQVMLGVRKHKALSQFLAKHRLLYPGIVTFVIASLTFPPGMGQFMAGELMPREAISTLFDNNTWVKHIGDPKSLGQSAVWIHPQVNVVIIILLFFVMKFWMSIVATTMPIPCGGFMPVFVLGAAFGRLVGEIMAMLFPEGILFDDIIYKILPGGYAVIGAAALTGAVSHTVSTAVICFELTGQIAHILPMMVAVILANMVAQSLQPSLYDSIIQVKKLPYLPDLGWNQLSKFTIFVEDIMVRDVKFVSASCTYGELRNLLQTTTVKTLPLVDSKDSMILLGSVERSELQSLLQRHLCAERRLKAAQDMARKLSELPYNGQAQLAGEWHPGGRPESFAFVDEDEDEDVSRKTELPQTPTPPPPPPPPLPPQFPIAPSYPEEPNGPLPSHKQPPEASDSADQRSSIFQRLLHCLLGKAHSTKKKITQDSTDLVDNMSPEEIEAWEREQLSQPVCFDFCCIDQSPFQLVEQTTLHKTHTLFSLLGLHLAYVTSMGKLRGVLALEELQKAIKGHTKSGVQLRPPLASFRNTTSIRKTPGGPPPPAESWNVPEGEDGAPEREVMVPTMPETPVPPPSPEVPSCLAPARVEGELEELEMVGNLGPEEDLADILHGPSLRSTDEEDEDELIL
A number is an active result; – = inactive; · = no result shown.

SMILES	MEKK2wt PB1 HTS	NTR1 agonist	MEKK2mut PB1 HTS	ANO1 activ	MEKK3 PB1 HTS	ANO1 block	TMEM16A reconf	TMEM16A Ca cntr	YFP-HEK293 quench	ClC-1 rat inh
O=c1cc(-c2ccccc2Cl)oc2c(NS(=O)(=O)c3cccs3)ccc(O)c12	–	–	–	–	–	25	27%	–	–	–
CCOC(=O)Cn1nc(C)c(NC(=O)c2ccc(Br)o2)c1C	–	–	–	–	–	–	·	·	·	·
CCOC(=O)Cc1csc(SCC(=O)Nc2cccc(Cl)c2)n1	–	–	–	–	–	100	26%	–	–	–
Clc1cccc(CN2CCc3c([nH]c4ccccc34)C2)c1	–	–	–	–	–	–	·	·	·	·
CC(=O)c1c(C)[nH]c(C(=O)OCC(=O)NCCC2=CCCCC2)c1C	·	–	·	–	·	–	·	·	·	·
O=C(Nc1nc(-c2ccc(S(=O)(=O)N3CCCC3)cc2)cs1)c1cccs1	–	–	–	–	–	25	26%	–	–	–
O=C(c1ccc2c(c1)OCO2)C1CCCN(Cc2cccc(C(F)(F)F)c2)C1 (stereo unspecified)	–	–	–	–	–	–	·	·	·	·
Cc1ccnc(NC(=O)COc2ccc3oc4c(c3c2)CCCC4)c1	–	–	–	–	–	100	–	–	–	–
O=C(CN(C(=O)c1ccc(Cl)cc1Cl)N1C(=O)C2C3C=CC(C3)C2C1=O)c1ccc(F)cc1 (stereo unspecified)	–	–	–	–	–	–	·	·	·	·
COc1ccc(S(=O)(=O)N2CCCCC2)cc1NC(=O)CCNC(=O)c1ccccc1Cl	·	–	·	–	·	·	·	·	·	·
Cc1nn(S(=O)(=O)c2cccs2)c(C)c1Sc1ccc([N+](=O)[O-])cc1	–	–	–	–	–	100	44%	–	–	–
Cc1ccc(N2CCN(S(=O)(=O)N3CCCCC3)CC2)cc1Cl	–	–	–	–	–	–	·	·	·	·
O=C(CCN1CCOCC1)Nc1ccccc1	–	–	–	–	–	100	–	–	–	–
CCCCn1c(SCC(=O)c2ccc(O)cc2O)nc2cc(S(N)(=O)=O)ccc21	–	–	–	–	–	–	·	·	·	·
CCCCN(CC)S(=O)(=O)N1CCC(C(=O)NCc2ccc(F)cc2)CC1	–	–	–	–	–	–	·	·	·	·
O=C(NCCc1ccccn1)c1cc(-c2ccc(Cl)c(Cl)c2Cl)nc2ccccc12	–	–	–	–	–	–	·	·	·	·
COc1cccc(-c2nc(-c3ccccc3)nc(N3CCN(C)CC3)c2C#N)c1	–	–	–	–	–	–	·	·	·	·
O=C(NCc1ccc(Cl)cc1)C(=O)NCC1OCCN1C(=O)c1ccc(Cl)cc1 (stereo unspecified)	–	–	–	–	–	–	·	·	·	·
CCCN(CC(=O)c1cc(C)n(C)c1C)S(=O)(=O)c1cccc(C(F)(F)F)c1	–	–	–	–	–	100	–	–	–	–
COc1ccc(C[C@H]2CN3C(=NC[C@H]3C)N2CCNC(=O)c2ccc(C)c(Br)c2)cc1	–	–	–	–	–	–	·	·	·	·
O=S(=O)(c1ccccc1)N1CCN(c2ccnc3cc(Cl)ccc23)CC1	–	–	–	–	–	100	–	–	–	–
Cc1ccc(S(=O)(=O)Nc2cc(C(F)(F)F)ccc2N2CCOCC2)cc1	–	–	–	–	–	–	·	·	·	·
Nc1c(Cl)cnn(-c2ccccc2)c1=O	·	–	·	–	·	–	·	·	·	·
Cc1ccc(-c2noc(Cn3nc(C(=O)O)c4ccccc4c3=O)n2)cc1	–	–	–	–	–	–	·	·	·	·
CN(Cc1ccc(F)cc1)C(=O)c1cccc(S(=O)(=O)N2CCN(c3ccc(F)cc3)CC2)c1	·	–	·	–	·	25	–	–	–	–
SMILES	MEKK2wt PB1 HTS	NTR1 agonist	MEKK2mut PB1 HTS	ANO1 activ	MEKK3 PB1 HTS	ANO1 block	TMEM16A reconf	TMEM16A Ca cntr	YFP-HEK293 quench	ClC-1 rat inh
CC(=O)c1cccc(N=c2scc(-c3ccc(S(=O)(=O)N4CCOCC4)cc3)n2CCO)c1	–	–	–	–	–	25	38%	–	–	–
Cc1ccc(S(=O)(=O)/N=C2\C=C(NS(=O)(=O)c3ccccc3)C(=O)c3ccccc32)c(C)c1	·	·	·	–	·	·	·	·	·	·
CCOC(=O)c1ccccc1NC(=O)CSc1nnc(COc2ccccc2C)n1C	–	–	–	–	–	25	–	–	–	–
O=C(Nc1ccccc1)C(=O)c1c[nH]c2ccccc12	–	–	–	–	–	–	·	·	·	·
COc1ccc(Br)cc1C(=O)Nc1ccccc1N1CCCC1	·	–	·	–	·	100	24%	–	–	–
CCOC(=O)NC(=O)c1cn(CCNCCO)c(=O)[nH]c1=O	–	–	–	–	–	–	·	·	·	·
COc1ccc(OC2C(=O)N(CCc3ccc(OC)c(OC)c3)C2c2ccc3c(c2)OCO3)cc1 (stereo unspecified)	–	–	–	–	–	–	·	·	·	·
COC(=O)/C=C1\S/C(=N/N=C/c2ccc(Cl)cc2)NC1=O	–	–	–	–	–	–	·	·	·	·
Cc1ccc(Nc2nc(-c3cccs3)cs2)nc1	–	–	–	–	–	100	–	–	–	–
O=c1cc(C(F)(F)F)[nH]c2ccc(C(F)(F)F)cc12	–	–	–	–	–	100	34%	–	–	–
CCN(CCNC(=O)C1CCCN(Cc2nc(-c3ccc(OC)cc3)oc2C)C1)c1ccccc1 (stereo unspecified)	–	–	–	–	–	–	·	·	·	·
Cc1cc(Cl)c(S(=O)(=O)N2CCSCC2)cc1OCC(=O)NC1CCCCC1	–	–	–	–	–	100	28%	–	–	–
